Sfp inh: Sfp phosphopantetheinyl transferase inhibition. Biochemical Sfp PPTase activity, qHTS. Potency, µM, without a hit: largest response in the series, negative = inhibition, actives largely listed as inhibitors. 310,000 compounds, 3.5% hits. AID 1490;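 note: the enzyme is Sfp with the accession as filed and its product quenches rhodamine fluorescence; potency is the fitted concentration of half-maximal effect; 0% = enzyme reaction without inhibitor and -100% = no enzyme wells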
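After 15 min at room temperature with compound, 15 nM Sfp received 5 uM rhodamine-CoA plus 12.5 uM BHQ-2-ybbR (50 mM Hepes pH 7.6, 10 mM MgCl2). Rate came from the fluorescence difference over 30 min, ex 525/em 598 nm.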
VDR inhibitor: blocks the human vitamin D receptor. Potency, µM, inactives show max response, negative = inhibition, actives largely listed as inhibitors. 400,000 compounds, 0.93% hits. VDR-SRC2-3 peptide fluorescence polarization, 2 h; note: potency is the fitted concentration of half-maximal effect
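Signal is fluorescence polarization, reporting how far test compounds block the interaction of VDR with the SRC2-3 coregulator peptide after a 2 h room-temperature incubation.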
PLK1 PBD inh: blocks phosphopeptide binding to human PLK1 polo-box domain; P53350; Plk1 PBD binding of FITC phosphopeptide, fluorescence polarization; Potency, µM, for inactives: max response, negative = inhibition, usual class: inhibitors; 360,000 compounds, 2.8% hits; note: potency is the fitted concentration of half-maximal effect; series mostly up to about 57 µM; nearly all actives have a fitted effect of over 65% in size
Target sequence (P53350 whole entry, looked up, the tested form may be a part): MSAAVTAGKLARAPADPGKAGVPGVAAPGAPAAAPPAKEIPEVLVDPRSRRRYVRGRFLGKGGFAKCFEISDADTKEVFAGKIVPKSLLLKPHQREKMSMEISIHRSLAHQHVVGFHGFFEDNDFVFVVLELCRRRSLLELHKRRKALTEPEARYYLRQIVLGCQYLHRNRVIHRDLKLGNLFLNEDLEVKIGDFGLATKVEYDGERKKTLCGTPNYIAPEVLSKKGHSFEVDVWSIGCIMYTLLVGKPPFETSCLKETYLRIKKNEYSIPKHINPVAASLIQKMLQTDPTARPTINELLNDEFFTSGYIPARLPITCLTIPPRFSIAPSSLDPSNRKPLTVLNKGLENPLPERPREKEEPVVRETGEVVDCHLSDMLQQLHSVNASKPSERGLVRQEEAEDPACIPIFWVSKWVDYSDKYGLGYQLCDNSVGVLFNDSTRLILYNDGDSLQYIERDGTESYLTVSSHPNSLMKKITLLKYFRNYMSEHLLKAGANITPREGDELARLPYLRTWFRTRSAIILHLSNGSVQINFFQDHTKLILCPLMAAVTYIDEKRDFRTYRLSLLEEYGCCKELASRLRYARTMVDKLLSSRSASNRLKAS
MmCpn inh: inhibitors of Methanococcus maripaludis chaperonin TRiC (MmCpn); purified Mm-Cpn ATPase, ADP Transcreener TR-FRET; Potency, µM (titrated, usually from 76.9 µM), inactives show at the top dose activity, negative = inhibition, hits mostly inhibitors; 330,000 compounds, 0.031% hits; AID 504842; note: potency is the fitted concentration of half-maximal effect; nearly all actives have a fitted effect of over 80% in size
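TR-FRET (320 nm excitation; 590 and 665 nm emission) reports ADP made from 10 uM ATP by 25 nM enzyme; compounds were preincubated 10 min, reaction run 30 min, both at 37°C.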
CCT chaperon mod: modulators of cytosolic chaperonin (CCT/TRiC) activity | purified chaperonin ATPase assay, HTRF ADP detection, 30 min | activity change, % (concentration not given with the values), hits read low | 360,000 compounds, 0.3% hits; in the data active = activity change below about -30%
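Enzyme 40 or 20 nM (batch-dependent) in Tris pH 7.4/KCl/MgCl2/DTT; cpd 76 uM single point; ATP 10 uM; 30 min 37 °C; Transcreener ADP HTRF detection, 30 min RT; ratio 665/615.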
G9a inh: blocks human histone lysine methyltransferase G9a. Q96KQ7. G9a H3K9 monomethylation, AlphaScreen, 2 h. Potency, µM (titrated, usually from 102 µM), for the others: at the top dose activity, negative = inhibition, most hits filed as inhibitors. 350,000 compounds, 8.8% hits; note: potency is the fitted concentration of half-maximal effect; nearly all actives have a fitted effect of over 75% in size
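Step 1: enzyme (final 20 nM) with compound, 15 min RT. Step 2: substrate peptide 500 nM and SAM 20 uM, 2 h RT. Step 3: anti-H3K9me1 antibody and AlphaScreen beads, 10 min, then plate read.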
Starred values were filed as active, the others as inactive; ? = inconclusive; . = not tested or not shown; ! = a repeat was not active; [ ] = remark or other dose. An excerpt weighted towards active compounds, which were near 10% of everything screened. Unless noted, calls come from the whole dose curve; as a rule, active = well fitted curve in the direction sought with a large enough effect; inconclusive = small, poorly fitted or top-dose-only effect, or another doubt; inactive = no such curve, though single readings can be large; an effect the other way counts as inactive or inconclusive. Unless noted, % is set by controls: 0 for no effect and ±100 for the full control effect.

SMILES	Sfp inh	VDR inhibitor	PLK1 PBD inh	MmCpn inh	CCT chaperon mod	G9a inh
COc1cc(Cl)c(NS(=O)(=O)c2c(C(=O)N3CCCC3)c(C)n(C)c2C)c(OC)c1	22.6%	-16.8%	26.7µM*	0.0%	0.8	9.4%
Nc1cc([N+](=O)[O-])ccc1Nc1ccc(O)cc1	56.2µM*	-26.9%	-29.2%	2.6%	-0.3	10µM*
Cc1ccc(-n2ncc3c2CC(C)(C)CC3NC(=O)CCCN2CCCCC2=O)cc1 (configuration not stated)	8.3%	-16.8%	26.7µM*	?	1.2	-13.2%
Cc1ccc(S(=O)(=O)N2CCC(C(=O)Nc3ccc(C)c(Cl)c3)CC2)cc1	.	-0.6%	.	.	.	-26.0%[59 µM]
COC(=O)c1ccc(C(NC(=O)OCc2ccccc2)/C(=C/[C@@H](C)C(=O)N(C)Cc2ccccc2)c2cccnc2)cc1 (some centres not stated)	21.6%	.	.	.	.	.
C/C(=N\NC(=O)c1ccc(N(C)C)cc1)c1cccnc1	-9.5%	-11.8%	-12.7%	-6.3%	-1.4	25.1µM*
O=C(O)c1cnc(-c2ccccc2)nc1C(F)(F)F	19.5%	-3.1%	-19.1%	0.6%	-50.7*	?
COc1ccc(Nc2c3c(nc4ccccc24)CCCC3)cc1OC	-10.4%	-9.0%	-10.7%	-13.6%	-0.5	-8.7%[59 µM]
COC(=O)C1=COC(O[C@H]2OC(CO)[C@H](O)C(O)C2O)[C@H]2C1C(=O)C[C@@H]2C (some centres not stated)	2.7%	-0.2%	.	.	.	.
CS(=O)(=O)Nc1ccccc1C(=O)OCc1cc(=O)n2nc(C3CCCCC3)sc2n1	.	2.5%	.	.	.	0.1%[59 µM]
CCN(CC)C(C)CN1c2ccccc2Sc2ccccc21 (configuration not stated)	-17.3%	?	.	.	.	5.01µM*!
NS(=O)(=O)c1ccc(CCNC(=O)CNCCc2ccccc2)cc1	-10.0%	-8.2%	-10.8%	2.2%	-4.4	50.1µM*
Cc1ccc(C(=O)NCCc2ccc(Cl)cc2)cc1-n1c(C)nc2cccnc21	.	15.2%	.	.	.	7.9%[59 µM]
COCCn1c(=S)[nH]c2cc(C(=O)N3CCC(C(N)=O)(N4CCCCC4)CC3)ccc2c1=O	-5.9%	2.1%	-7.9%	1.4%	-3.4	35.5µM*
S=C(NCc1ccccc1)Nc1cccc(Cl)c1	5.4%	-17.7%	-3.1%	0.6%	-4.8	29.9%[59 µM]
Cn1c2c(c(=O)[nH]c1=O)C(c1cccc(O)c1)C1=C(N2)c2ccccc2C1=O (configuration not stated)	1.9%	2.4%	3.9%	-2.4%	0.3	31.6µM*
Nc1nnc(CC(=O)N/N=C/c2ccc(-c3cccc(C(=O)O)c3)o2)s1	39.8µM*	0.0%	-6.9%	1.2%	1.3	?
Cc1nc(Nc2ccccc2)c2nc(-c3ccccc3)n(CCN3CCOCC3)c2n1	1.8%	.	.	.	.	.
Cc1ccc(Nc2n[nH]c(=S)s2)cc1F	.	?	?	.	-1.7	.
Cc1cccc(OCc2nc(C#N)c(NCc3ccccc3Cl)o2)c1	.	-12.5%	.	.	.	?
O=C(CSc1nnc(COc2ccccc2Cl)o1)NC(=O)NCc1ccco1	-10.2%	12.2%	-19.1%	-4.5%	-0.8	50.1µM*
CCOc1ccc(N(CC)S(=O)(=O)c2cc(Br)cc3c2N(C(C)=O)C(C)C3)cc1 (configuration not stated)	.	-1.5%	.	.	.	1.41µM*
CC1=C(C(=O)Nc2ccccc2Cl)C(c2cccc(O)c2)n2ncnc2N1 (configuration not stated)	.	-3.7%	.	.	.	-33.6%[59 µM]
COc1ccccc1-c1nc(SCC(=O)NCc2ccc(C)cc2)c2c(=O)n(C)c(=O)n(C)c2n1	.	10.4%	.	.	.	-19.7%[59 µM]
CC1CC(C)CN(CCCn2c(=S)[nH]c3ccccc3c2=O)C1 (configuration not stated)	4.4%	3.3%	-10.4%	1.3%	1.8	79.4µM*
COc1ccc(-c2ccc(N(C)C)cc2)cc1C1C2C=CCC(C)C2C(=O)N1Cc1ccccc1 (configuration not stated)	10.5%	-4.1%	.	.	.	.
